Hit rate of the full screen: of about 340,000 compounds, about 6,400 (1.9%) were called active. Not shown: some 4% with an inconclusive outcome. The call rests on the fitted dose curve; in most records, active means well fitted falling curve with a large enough effect; inconclusive means small, poorly fitted or top-dose-only effect; inactive means no such curve, though single readings can be large or run the other way. What follows is part of a selection rich in actives, with near analogues and random picks from the rest. A call without a number means that no potency is given here.
What follows are compounds tested against ATP-dependent Clp protease proteolytic subunit (Bacillus subtilis (strain 168)) (UniProt P80244) (assay: qHTS Assay for Activators of ClpP). Conditions: purified B. subtilis ClpP, FRET peptide cleavage, 20 min; series mostly up to 57.5 µM.
Sequence of ATP-dependent Clp protease proteolytic subunit (Bacillus subtilis (strain 168)) (P80244 whole entry, looked up): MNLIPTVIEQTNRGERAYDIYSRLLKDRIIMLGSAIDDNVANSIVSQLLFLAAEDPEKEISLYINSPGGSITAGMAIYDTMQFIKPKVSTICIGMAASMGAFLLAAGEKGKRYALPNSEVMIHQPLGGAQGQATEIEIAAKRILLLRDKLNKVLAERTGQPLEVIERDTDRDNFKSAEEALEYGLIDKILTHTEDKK
From the text: The Clp protease proteolytic subunit (ClpP) is the core unit of the Clp complex belonging to the peptidase family S14 that hydrolyzes protein into small peptides in the presence of ATP and magnesium. It is ubiquitously expressed and is the major protease in bacteria. […] Unlike common antibiotics that simply interfere with the essential enzyme activity, ADEP binding activates the ClpP core in the absence of the regulatory Clp-ATPases leading to uncontrolled proteolysis and eventually cell death. Activators binding to the docking site on ClpP can also block formation of the ClpXP and ClpA/C-P holoenzyme complexes interfering with the normal biological functions of ClpP and thus have the potential to become new anti-microbials.
To identify activators of ClpP, a FRET based quenching reversal assay was developed using a purified B. subtilis ClpP and a decapeptide substrate (FRET-FV). The FRET-FV is tagged with a fluorescent molecule amino benzoic acid (donor) at the N-terminus and a nitrotyrosine quencher (acceptor) at the C-terminus. FRET-FV cleaves upon activation of ClpP with ADEP treatement and reverses the quenching effect of the nitrotyrosine causing an increase in fluorescence emission signal at 430nm. This assay was used to screen the Molecular Libraries Small Molecule Repository (MLSMR).
NIH Molecular Libraries Probe Production Centers Network [MLPCN]
NIH Chemical Genomics Center [NCGC]
Assay Submitter (PI): Michael Maurizi, National Cancer Institute
Two and a half microL/well of purified enzyme solution (final concentrations 10 microg/mL B. subtilis ClpP in 100 mM Tris/HCl pH8, 100 mM KCl, 0.05% low protease BSA, 2.5% glycerol, 0.01% Tween-20 buffer) was dispensed into 1536-well assay plates (Greiner, black solid, medium-binding plates) with Aurora Discovery BioRAPTR Flying Reagent Dispenser (FRD, Beckton-Dickenson). Compound solution (23 nL) was transferred to the assay plate using Kalypsys pin tool equipped with a 1536-pin tool. […] FRET signals at time 0 and after 20 min room temperature incubation were obtained using the PerkinElmer Envision plate reader with 320nm excitation and 430nm emission filters. Delta FRET value (Time 20 - Time 0) was calculated and normalized to the delta FRET value of positive control ADEP (5.8 microM final concentration) and negative control DMSO and no enzyme wells.
For CCc1nc2ccc(C(=O)NC3CCN(Cc4ccccc4)CC3)cn2c1N(C)CCN1CCOCC1, the Potency was “inactive”. COC(=O)[C@]12CCCCC=C1N(Cc1ccco1)C(=O)[C@H](CC(=O)NCC1CCCCC1)C2 was tested, and the Potency was “inactive”. NC(=O)c1c(Nc2nc3c(F)cccc3s2)sc2c1CCCC2 was tested, and the Potency was “inactive”. In the case of CC1(C)OC(=O)C2=C(C[C@@H](C3CC3)O[C@H]2CCc2cccc(Cl)c2)O1, the Potency is reported as “inactive”. With CC1(C(=O)Nc2cccnc2)Cc2c(-c3ccccc3)ccnc2O1 (configuration not stated) the Potency was “inactive”. With CCOc1cc(C2C(C(=O)OC)=CN(C3CCCC3)C=C2C(=O)OC)cc(Br)c1O the Potency was 31.6 µM (active). With CC(=O)N1CCN(c2ccc(NCc3ccc(C(C)C)cc3)cc2)CC1 the Potency was “inactive”. With COc1cccc(-c2nc3nc(C)cc(C)n3c2NC2CCCCC2)c1 the Potency was “inactive”. COc1ccc(NC(=O)C2Cc3c(-c4cccc(NC(C)=O)c4)ccnc3O2)cc1OC (configuration not stated) was tested, and the Potency was “inactive”. In the case of c1ccc(-c2cc(-c3ccccc3)[nH]n2)cc1, the Potency is reported as “inactive”. With COc1ccc(-c2[nH]nc(-c3ccccc3)c2-c2nc3ccccc3[nH]2)cc1 the Potency was 25.1 µM (active). In the case of COc1ccc(NC(=O)c2ccco2)cc1NC(=O)COc1ccc(C)c(C)c1, the Potency is reported as “inactive”. For COc1ccc(Cl)cc1NC(=O)NCC1CCN(Cc2ccccc2F)CC1, the Potency was “inactive”. With CC(C)(C)C1CCC(NC(=O)c2cnn3c2NC(=C2CC2)C=C3C(F)F)CC1 (configuration not stated) the Potency was “inactive”. For Cc1ccc(-c2cnc(C(O)c3cccc(C)c3C)[nH]2)cc1 (configuration not stated), the Potency was “inactive”. For CCOC(=O)[C@]12CCCC=C1N(CCC1=CCCCC1)C(=O)[C@H](CC(=O)N1CCSCC1)C2, the Potency was “inactive”. With CC(C)(C)C(=O)Nc1cccc(-c2ccc[nH]2)n1 the Potency was 12.6 µM (active). In the case of O=C(Nc1cccc2ccccc12)c1[nH]c(-c2ccccc2)c2c1C(=O)N(C1CC1)C2=O, the Potency is reported as “inactive”. In the case of COc1ccccc1-c1cc2nc(NCc3cccc(Cl)c3)ccn2n1, the Potency is reported as “inactive”. CCOC(=O)c1cc2cc(OC)ccc2n1C1CCN(C)CC1 was tested, and the Potency was “inactive”. O=C(NCc1ccccn1)c1cc2ccccc2oc1=O was tested, and the Potency was 31.6 µM (active). For Cc1ccc(Cc2c(-c3ccc(Cl)cc3)nc3c4ccccc4ccn23)cc1, the Potency was “inactive”. With Nc1nonc1C(=O)NCCc1ccccc1 the Potency was “inactive”. Cc1cccc(C)c1Cn1c(C)c(C(=O)NCc2cccc(Cl)c2)sc1=O was tested, and the Potency was “inactive”. With COC(=O)Cc1c(-c2[nH]c3ccccc3c2CC(=O)OC)[nH]c2ccccc12 the Potency was 28.2 µM (active). In the case of Cc1ccc(C=O)cc1Cl, the Potency is reported as “inactive”. CCOC(=O)[C@]12CCCC=C1N(Cc1ccc3c(c1)OCO3)C(=O)[C@H](CC(=O)N1CCN(C(=O)c3ccco3)CC1)C2 was tested, and the Potency was “inactive”. With CN(C)c1cc[n+](Cc2ccccc2)cc1 the Potency was “inactive”. With CCC(=O)Nc1c(S(=O)(=O)c2ccccc2)c2nc3ccccc3nc2n1Cc1ccccc1 the Potency was 14.1 µM (active). In the case of CCCCc1nc2ccc(F)cc2cc1C, the Potency is reported as “inactive”. CC1(Oc2ccc(Cl)cc2)CCN(Cc2csc3ccccc23)C1 (configuration not stated) was tested, and the Potency was “inactive”. In the case of CN(C)c1ccc(/C=N\Nc2ccc([N+](=O)[O-])cc2[N+](=O)[O-])cc1Cl, the Potency is reported as “inactive”. With c1ccc(-c2ccc3c(c2)NC(C2Nc4cc(-c5ccccc5)ccc4O2)O3)cc1 (configuration not stated) the Potency was “inactive”. For O=C1CC2(CCCC2)Oc2ccc(Cl)cc21, the Potency was “inactive”. CC1CCCC(C)N1C(=O)COC(=O)c1ccccc1C(=O)c1ccccc1 (configuration not stated) was tested, and the Potency was “inactive”. With CC(O)(c1cccc(F)c1)c1nc(-c2ccc3c(c2)OCO3)cs1 (configuration not stated) the Potency was “inactive”. For COc1ccccc1NC(=S)N1CCC(NC(=O)C23CC4CC(CC(C4)C2)C3)CC1, the Potency was “inactive”. O=C(CN1CCOCC1)Nc1c2c(nc3c1CCC3)CCC2 was tested, and the Potency was “inactive”. For Fc1ccc2cnc(-c3ccccc3)cc2c1, the Potency was “inactive”. In the case of CCOC(=O)CSc1nnc(CNC(=O)c2cccs2)n1-c1cc(OC)ccc1OC, the Potency is reported as “inactive”. In the case of CCOCCCNC(=O)c1cc2c(=O)n3ccccc3nc2s1, the Potency is reported as “inactive”. In the case of CC1CCCN(c2nc3c(S(=O)(=O)c4ccc(C(C)C)cc4)nnn3c3ccsc23)C1 (configuration not stated), the Potency is reported as “inactive”. CC(C)Cn1c(N)c(C(=O)NCc2cccs2)c2nc3ccccc3nc21 was tested, and the Potency was 7.08 µM (active). For Cc1cccc(N(CC(=O)Nc2ccc(-c3nc4ccc(C)cc4s3)cc2)S(C)(=O)=O)c1, the Potency was 15.8 µM (active). In the case of CCOc1ccc(CCNC(=O)c2ccc3c(c2)sc2nc(-c4ccc(F)cc4)cn23)cc1OCC, the Potency is reported as 25.1 µM (active). O=C(CSc1nc(Nc2ccc(F)c(F)c2)c2ccccc2n1)c1ccc(Cl)cc1 was tested, and the Potency was “inactive”. For CCCCc1c(-c2ccc(Cl)cc2)ncn1CCc1ccccc1OC, the Potency was “inactive”. With CCOc1cc(-c2cc(-c3ccc(OC)cc3)nc(N)c2C#N)ccc1O the Potency was “inactive”. For CCn1c2ccccc2c2cc(NC(=O)COc3ccc(C)cc3C)ccc21, the Potency was “inactive”. For CCCCCc1c(-c2ccc(OC)c(OC)c2)ncn1CCc1ccccc1OC, the Potency was “inactive”. In the case of N#Cc1nc(COc2ccc(Cl)cc2)oc1N1CCCC1, the Potency is reported as “inactive”. Cn1c(NN)nc2sc3c(c2c1=O)CCC3 was tested, and the Potency was 11.2 µM (active). With CC1Cc2[nH][nH]c(=O)c2C(C2CC2)O1 (configuration not stated) the Potency was “inactive”. With CN(C(=O)CN1CCN(c2cc(-c3ccc(OCc4ccccc4)cc3)ncn2)CC1)c1ccccc1 the Potency was “inactive”. For Cc1ccc(-n2nc(CO)c(C(=O)NCCc3ccccc3)n2)cc1, the Potency was 10 µM (active). For CCOC(=O)C1(C)CCCN(C(=O)c2ccc(F)c(Cl)c2)C1 (configuration not stated), the Potency was “inactive”. For Cc1cc(-c2ccccc2)n2nc(-c3ccccc3)cc2n1, the Potency was “inactive”. CCOC(=O)c1ccn(-c2nc(-c3ccco3)cc(C(F)(F)F)n2)n1 was tested, and the Potency was “inactive”. In the case of CCN(CC)c1ccc(/C=C/c2c(C)cnc3ccc(C)cc23)cc1, the Potency is reported as “inactive”. In the case of CCCc1cc(=O)oc2c(C)c(OCC(=O)Nc3ccccn3)ccc12, the Potency is reported as “inactive”. For CCOC(=O)c1ccn(S(=O)(=O)c2ccc(C)cc2)c1-c1ccccc1, the Potency was “inactive”. CCOc1ccc(-c2nnc(-c3ccco3)o2)cc1 was tested, and the Potency was 8.91 µM (active). In the case of CCS(=O)(=O)Nc1cccc(-c2cc(-c3ccccc3)c3cc(C)ccc3n2)c1, the Potency is reported as 31.6 µM (active). For CCN(CC)CCCNC(=O)CCn1nc(-c2ccc(Cl)cc2)ccc1=O, the Potency was “inactive”. For CCOC(=O)C1=C(C)c2ccccc2OC1(C)C(=O)OCC (configuration not stated), the Potency was “inactive”. In the case of CCOC(=O)c1cc2cc3ccccc3cc2oc1=O, the Potency is reported as “inactive”. CC(C)OCCCNc1ncnc2c1[nH]c1ccc(F)cc12 was tested, and the Potency was 15.8 µM (active).

Source: PubChem BioAssay AID651965 (National Center for Advancing Translational Sciences (NCATS), 2013)
Further: the source files actives as falling curves though it sought activators and does not explain the sign; nearly all actives have a fitted effect of over 65% in size.
